Measured values as given in PubChem BioAssay AID489018 (Southern Research Specialized Biocontainment Screening …, 2010).
Hit rate of the full screen: of about 2,300 compounds, about 350 (15%) were called active. The rule behind the calls is not given here. These entries were drawn from the full list. Entries with a potency or affinity are not part of this list.

Experiment: HepG2 cell cytotoxicity, dose response, cytotoxicity control for non-replicating M. tuberculosis project (AID 489018);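 note: HepG2 human liver cells; 100% = vehicle-treated cells and 0% = background signal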
Settings: series mostly up to 20 µM; viability: at the top concentration

| SMILES | viability |
| --- | --- |
| CCc1ccc(NC(=O)C(=O)NNC(=O)COc2cccc(OC)c2)cc1 | 111% (inactive) |
| O=C(NNc1nc2cc3c(cc2s1)OCCO3)c1ccccc1 | 98.9% (inactive) |
| O=[N+]([O-])c1ccc(CNc2cccc(Cl)c2)s1 | 98.3% (inactive) |
| CC1=NN(C(=O)c2csc(C)c2C)C(O)(C(F)(F)F)C1 (stereo unspecified) | 98% (inactive) |
| CCOCC(=O)Nc1nc2ccc(C)cc2s1 | 87.5% (inactive) |
| CCN(CC)CCSc1nnc2c3cc(C)ccc3n(Cc3ccccc3)c2n1 | 94% [at 5 µM] (inactive) |
| O=C(Nc1nc2ccccc2n1CCN1CCCC1)c1ccc(Cl)cc1 | 97.8% [at 5 µM] (inactive) |
| O=C(Nc1nc2ccccc2n1CCN1CCCC1)C1CCCCC1 | 105% (inactive) |
| Cc1cccc(NC(=O)COC(=O)CCc2c[nH]c3ccccc23)c1 | 100% (inactive) |
| O=C(COC(=O)c1ccccc1Cl)NCCC1=CCCCC1 | 106% [at 5 µM] (inactive) |
| O=c1cc2[nH]c3ccccc3c(=O)n2nc1-c1ccccc1 | 96.7% (inactive) |
| CC1CC(C)CN(C(=O)COC(=O)c2ccc([N+](=O)[O-])o2)C1 (stereo unspecified) | 98.8% (inactive) |
| COc1ccc(CCCC(=O)NCc2ccccc2)cc1C | 104% (inactive) |
| COc1ccc(S(=O)(=O)NCc2ccc3c(c2)cc(C)n3C)cc1 | 105% (inactive) |
| COC(=O)COc1ccc2c(-c3ccc(OC)cc3)cc(=O)oc2c1 | 105% (inactive) |
| C=C1CCC[C@]2(C)C[C@H]3OC(=O)C(CNC(C)CCCC(C)C)[C@H]3CC12 (stereo partly specified) | 84.6% (inactive) |
| O=C(Oc1ccccc1Cl)c1ccc2c(=O)n3c(nc2c1)CCC3 | 96.1% (inactive) |
| CC(/C=C/c1cccc([N+](=O)[O-])c1)=N\NC(=O)c1ccncc1 | 92.2% (inactive) |
| COC(=O)COc1cccc(/C=N/NC(=O)CCSc2ccccc2)c1 | 99.2% [at 5 µM] (inactive) |
| CC(/C=C/c1ccccc1)=N\NC(=O)c1ccc2c(c1)OCCO2 | 101% [at 5 µM] (inactive) |
| Cc1occc1C(=O)N/N=C/c1ccc[nH]1 | 94.7% (inactive) |
| O=C(N/N=C/c1ccc[nH]1)c1ccc2c(c1)OCO2 | 94.7% [at 5 µM] (inactive) |
| Cc1occc1C(=O)N/N=C/C(Br)=C\c1ccccc1 | 73.8% (inactive) |
| C/C(=N\NC(=O)c1cccs1)c1ccc2c(c1)OCO2 | 86.2% (inactive) |

| SMILES | viability |
| --- | --- |
| O=C(N/N=C\c1ccccc1OCc1ccccc1)c1ccco1 | 106% (inactive) |
| C/C(Cn1nnc([N+](=O)[O-])n1)=N\NC(=O)c1ccncc1 | 83.8% (inactive) |
| COC(=O)CN(C#N)c1nc(SC)nc(N(C)C)n1 | 103% (inactive) |
| O=C1CCC/C(=N/Nc2ccc(Cl)cc2)C1 | 87.1% (inactive) |
| CCOCCOC(=O)c1ccc(NC(=O)C2COc3ccccc3O2)cc1 (stereo unspecified) | 107% (inactive) |
| Cc1ccc(C)c(NC(=O)c2cc([N+](=O)[O-])cc([N+](=O)[O-])c2)c1 | 116% (inactive) |
| Cc1cc(Cl)ccc1OC(C)C(=O)Nc1ccc([N+](=O)[O-])cn1 (stereo unspecified) | 105% (inactive) |
| O=C(CCc1ccc(Oc2cc([N+](=O)[O-])cc([N+](=O)[O-])c2)cc1)N1CCCCC1 | 85.8% (inactive) |
| Cc1cc(C)n(C(=O)c2ccc([N+](=O)[O-])cc2[N+](=O)[O-])n1 | 102% (inactive) |
| Cc1ccccc1-n1ncc2c([N+](=O)[O-])cc([N+](=O)[O-])cc21 | 97% (inactive) |
| N/C(=N/OC(=O)c1ccccc1Cl)c1ncc([N+](=O)[O-])s1 | 102% (inactive) |
| COc1ccc(OC)c(NC(=O)C(=O)NNC(=O)C23CC4CC(CC(C4)C2)C3)c1 | 87.2% (inactive) |
| Brc1ccc(-c2ccc(CNCc3ccccn3)o2)cc1 | 104% [at 5 µM] (inactive) |
| Cc1ccc2[nH]c3c(c2c1)CCCC3NCCO (stereo unspecified) | 101% (inactive) |
| Cc1ccc2c(c1)c1c3n2CCN=C3CCC1 | 97.6% (inactive) |
| O=C(COc1cccc2ccccc12)Nc1nc2ccccc2[nH]1 | 106% (inactive) |
| O=C(OCC(=O)N1CCC(c2ccccc2)=N1)c1ccc([N+](=O)[O-])s1 | 103% [at 5 µM] (inactive) |
| Cc1ccc(C(=O)NNC(=S)NC(=O)c2ccc(Cl)cc2)cc1 | 91.2% [at 5 µM] (inactive) |
| Cc1cc(Br)ccc1OCCCCN1CCC(C)CC1 | 80.7% (inactive) |
| CCCCCOc1ccc(CSC2=NCCN2)cc1[N+](=O)[O-] | 93.7% (inactive) |
| CCOC(=O)CCNC(=O)c1ccc2nc(C3CCCCC3)oc2c1 | 103% (inactive) |
| CCOc1ccc(/C=N/OCC(=O)Nc2ccc3c(c2)OCO3)cc1 | 94.3% (inactive) |
| O=C(Cn1cc([N+](=O)[O-])nc1[N+](=O)[O-])N1CCN(c2ccccc2)CC1 | 97.3% [at 5 µM] (inactive) |
| O=C(c1ccccc1[N+](=O)[O-])N1N=C(c2ccccc2)CC1(O)C(F)(F)F (stereo unspecified) | 101% [at 5 µM] (inactive) |

| SMILES | viability |
| --- | --- |
| CC1=NN(C(=O)c2ccc(Cn3nc(C)c(Br)c3C)cc2)C(O)(C(F)(F)F)C1 (stereo unspecified) | 80.5% (inactive) |
| Cc1ccc(OC(=O)c2ccc(Br)o2)cc1 | 101% (inactive) |
| O=C1NCC(O)=C1C=Nc1ccccc1O | 100% [at 5 µM] (inactive) |
| COc1cccc(NC(=O)c2ccc(Cn3cc([N+](=O)[O-])cn3)o2)c1 | 97.7% (inactive) |
| CCc1cccc(OCCCn2ccnc2)c1 | 101% [at 5 µM] (inactive) |
| CCOc1ccc(OCC(=O)Nc2ccc(OC)cc2)cc1 | 96% (inactive) |
| Cc1ccc(-c2noc(CCC(=O)Nc3cccc(C#N)c3)n2)cc1 | 100% (inactive) |
| Cn1cccc1/C=C1/C(=O)NC(=S)N(Cc2ccc(F)cc2)C1=O | 107% (inactive) |
| CCN1/C(=C(\O)c2ccccc2)C(=O)c2ccccc2S1(=O)=O | 71% (inactive) |
| Cc1cc(Nc2ccccc2)n(-c2nc3ccccc3[nH]2)n1 | 90.5% [at 5 µM] (inactive) |
| Cc1cc(NC(=O)c2ccccc2F)n(-c2nc3ccccc3[nH]2)n1 | 100% (inactive) |
| Cc1ccc(C(=O)N/N=C\c2ccc(-c3ccc(Cl)cc3)o2)cn1 | 90.8% (inactive) |
| CCN1CSC(=S)N(Cc2ccc(OC)cc2)C1 | 86.2% (inactive) |
| COc1cc(/C=N/N(C)C)ccc1OC(=O)c1cccs1 | 108% (inactive) |
| Cc1ccn2c(NC3CCCC3)c(-c3ccccn3)nc2c1 | 107% [at 5 µM] (inactive) |
| O=C(CC1CCCCC1)NCc1ccccc1 | 98.8% (inactive) |
| O=C(Nc1nnc(-c2ccc(Cl)cc2)o1)c1ccccc1Br | 83.9% (inactive) |
| O=C(Nc1nnc(-c2ccc(F)cc2)o1)c1cc(Cl)sc1Cl | 89.7% (inactive) |
| COc1cccc(C(=O)Nc2nnc(-c3ccc(F)cc3)o2)c1 | 80.5% (inactive) |
| COc1cccc(C(=O)OCC(=O)Nc2nnc(-c3ccccc3)o2)c1 | 94% (inactive) |
| Cc1ccc(C(=O)Nc2nnc(-c3ccncc3)o2)cc1 | 103% (inactive) |
| COc1ccc(C(=O)Nc2nnc(-c3ccccc3)o2)cc1OC | 90% (inactive) |
| Cc1cccc(C(=O)Nc2nnc(-c3cccnc3)o2)c1 | 95.1% (inactive) |
| COc1cccc(-c2nnc(NC(=O)c3cccc(F)c3)o2)c1 | 91.6% [at 5 µM] (inactive) |

| SMILES | viability |
| --- | --- |
| O=C1c2cccc3c([N+](=O)[O-])ccc(c23)C(=O)N1c1ccc(Cl)cn1 | 80.3% (inactive) |
| Cc1ccc(OCCCCn2ccnc2)c(Cl)c1 | 98.8% (inactive) |
| O=C(CCNc1cccc(Cl)c1)c1ccco1 | 98.8% [at 5 µM] (inactive) |
| CSc1ccccc1NC(=O)c1cc(C(C)C)on1 | 101% (inactive) |
| COc1ccc(/C=C2\COc3ccccc3C2=O)cc1OC | 93% (inactive) |
| COc1cccc(C(=O)OCC(=O)c2ccc(Br)s2)c1OC | 94.5% (inactive) |
| CCCCOC(=O)Cn1c(-c2ccccc2)nc2ccccc2c1=O | 104% (inactive) |
| O=C(Nc1ccc(S(=O)(=O)N2CCOCC2)cc1)c1ccc([N+](=O)[O-])s1 | 104% [at 5 µM] (inactive) |
| O=C(Nc1nnc(-c2ccccc2Cl)o1)c1cccnc1 | 91.2% (inactive) |
| O=C(Nc1nnc(-c2ccc(Cl)cc2)o1)c1cccc(N2C(=O)CCC2=O)c1 | 96.9% (inactive) |
| COc1ccc(C(=O)Nc2nnc(C3=COCCO3)o2)cc1 | 96.1% (inactive) |
| COc1ccc(-c2nnc(NC(=O)C3=COCCO3)o2)cc1 | 81.8% (inactive) |
| O=C(Nc1nnc(-c2ccccc2Cl)o1)c1ccco1 | 102% (inactive) |
| O=C(N/N=C/c1cc([N+](=O)[O-])ccc1O)C12CC3CC(CC(C3)C1)C2 | 82.9% (inactive) |
| CCN1CCN(c2ccc(S(=O)(=O)N3CCCCC3)cc2NC(=O)c2ccc([N+](=O)[O-])o2)CC1 | 91.2% [at 5 µM] (inactive) |
| O=C(OCc1cccc(F)c1)c1ccc2c(=O)n3c(nc2c1)CCC3 | 89.4% (inactive) |
| CN(C)CC/C=C1/c2ccc(F)cc2Sc2ccc(Cl)cc21 | 81.2% (inactive) |
| O=[N+]([O-])c1cc(-c2nc(-c3ccncc3)no2)cc([N+](=O)[O-])c1 | 85.4% (inactive) |
| O=c1c2cc(Cl)ccc2oc2nc3n(c(=O)c12)CCCS3 | 92.4% [at 5 µM] (inactive) |
| CC(=O)CC1(OC(C)=O)C(=O)N(C)c2ccccc21 (stereo unspecified) | 100% (inactive) |
| COc1ccc(/C=N/NC(=O)c2ccncc2)cc1CN1CCOCC1 | 94.9% (inactive) |
| O=C(Oc1cccc2cccnc12)c1ccc2c(c1)OCCO2 | 104% [at 5 µM] (inactive) |
| O=C(Oc1cccc2cccnc12)c1cccc([N+](=O)[O-])c1 | 107% (inactive) |
| O=C(CCN1CCOCC1)c1ccc(Cl)cc1 | 98.5% (inactive) |

| SMILES | viability |
| --- | --- |
| Oc1ccc(F)c2cccnc12 | 95.5% (inactive) |
| COc1cc(NC(=O)N2CCOCC2)cc(OC)c1 | 108% (inactive) |
| COc1cc(OC)cc(OC(=O)c2ccc3c(=O)n4c(nc3c2)CCC4)c1 | 103% (inactive) |
| O=C(Oc1cccc2cccnc12)c1cccc(-n2cnnn2)c1 | 96.3% (inactive) |
| CCc1ccc(N2NC(=O)/C(=C/C=C/c3ccco3)C2=O)cc1 | 87.6% (inactive) |
| Cc1ccccc1OCCCCc1c(C)n[nH]c1C | 71.8% (inactive) |
| COc1ccc(C(=O)COC(=O)c2ccc(Cl)nc2)c(OC)c1 | 101% (inactive) |
| COc1ccc(N2C(=O)NC(=O)/C(=C/c3ccc([N+](=O)[O-])s3)C2=O)cc1 | 89.5% (inactive) |
| CCc1ccc(Cc2cnc(NC(=O)C3=NCCN3)s2)cc1 | 82.6% (inactive) |
| CCCCNC(=O)Cc1ccc(C)cc1 | 95.6% (inactive) |
| COc1cccc2[nH]c3c(Cl)ncnc3c12 | 115% (inactive) |
| Cc1ccc(C(=O)Oc2cccc(-n3cnnn3)c2)cc1 | 92.2% (inactive) |
| CCOC(=O)C1(CCc2ccccc2)CCN(Cc2ccccn2)CC1 | 102% (inactive) |
| O=C(COc1c(Br)cc(Br)c2cccnc12)N1CCCCC1 | 86.5% (inactive) |
| O=C(OCC(=O)N1CCN(c2ccccc2)CC1)c1cnc(Cl)c(Cl)c1 | 97.9% (inactive) |
| Cc1[nH]n2c(=O)c3c(nc2c1-c1ccccc1)CCCC3 | 74.7% (inactive) |
| O=C(Nc1nc2ccccc2[nH]1)c1cccc([N+](=O)[O-])c1 | 87.5% (inactive) |
| Cc1cc(C)n2[nH]c(=O)c(N=Nc3cccc(C(F)(F)F)c3)c2n1 | 88.9% (inactive) |
| CCOC(=O)c1ccc(-c2ccc(C(=O)Nc3cccnc3)o2)cc1 | 99.3% (inactive) |
| Cc1cccc(C)c1NC(=O)COC(=O)CCc1c[nH]c2ccccc12 | 105% [at 5 µM] (inactive) |
